# The source made the active and inactive calls.
# Experiments:
# [1] = test system: Plasmodium falciparum Sir2 (PF13_0152, Sir2A); assay: pfSir2 binders on small-molecule microarrays, primary screen, biochemical, small-molecule microarray, 635 nm fluorescence (AID 1098); conditions: small-molecule microarray binding, fluorescence 635 nm; higher = more signal;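 further: score merges spot fluorescence intensity with its signal-to-noise ratio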
# [2] = small-molecule microarray binders of probe aDKK1, primary screen, biochemical, biotinylated probe, 635/667 nm fluorescence (AID 1099); conditions: higher = more signal;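 further: score merges 667nm spot fluorescence with signal to noise across triplicate slides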
# [3] = small-molecule microarray binders of probe aCHRDL2, primary screen, biochemical, biotinylated probe, 635/667 nm fluorescence (AID 1100); conditions: higher = more signal
# [4] = splicing luciferase reporter signal modulators, primary screen, spliceosome inhibition project, cell-based, HEK293, splice +/- reporter (AID 1101); conditions: luminescence, 24 h, higher = more signal, called active from +8 up or from −8 down;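 further: HEK293 cells carrying a splicing-competent luciferase reporter gene; test concentration not given here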
# [5] = molecular target: Fibroblast growth factor 10 (Homo sapiens) (UniProt O15520); assay: FGF10 binders on small-molecule microarrays, primary screen, biochemical, small-molecule microarray, 635 nm fluorescence (AID 1102); conditions: FGF10 binding, fluorescence 635 nm, higher = more signal
# [6] = test system: glycogen synthase kinase-3 (GSK3A per assay name; protocol says GSK3B); assay: GSK3 binders on small-molecule microarrays, primary screen, biochemical, small-molecule microarray, 635 nm fluorescence, GSK3A (AID 1103); conditions: small-molecule microarray binding, fluorescence 635 nm; higher = more signal; further: the record names both GSK3A and GSK3B
# [7] = molecular target: Epidermal growth factor receptor (Homo sapiens) (UniProt P00533); assay: EGFR binders on small-molecule microarrays, primary screen, biochemical, small-molecule microarray, 635 nm fluorescence (AID 1104); conditions: EGFR binding, higher = more signal;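 further: score merges 667 nm emission intensity with spot signal to noise over triplicate slides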
# [8] = molecular target: Follistatin-related protein 3 (Homo sapiens) (UniProt O95633); assay: FSTL3 binders on small-molecule microarrays, primary screen, biochemical, small-molecule microarray, 635 nm fluorescence (AID 1105); conditions: FSTL3 binding, higher = more signal;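 further: score merges emission near 667 nm and signal to noise per printed spot across three slides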
# [9] = molecular target: Dickkopf-related protein 1 (Homo sapiens) (UniProt O94907); assay: DKK1 binders on small-molecule microarrays, primary screen, biochemical, small-molecule microarray, 635 nm fluorescence scan (AID 1106); conditions: DKK1 binding, higher = more signal;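 further: score merges emission near 667 nm with signal to noise over three replicate slides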
# [10] = test system: Inhibin beta A chain (activin A); assay: INHBA (activin A) binders on microarrays, primary screen, biochemical, small-molecule microarray, 635 nm fluorescence scan (AID 1107); conditions: small-molecule microarray binding, higher = more signal;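 further: mouse activin A protein probed at 4.33 µg/mL on printed slides; score merges bound-protein fluorescence near 667 nm with spot signal-to-noise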
# [11] = test system: Human papillomavirus type 1a protein E7 (residues 44-93); assay: HPV1a E7 fragment binders on microarrays, primary screen, biochemical, small-molecule microarray, residues 44-93, 635 nm fluorescence (AID 1108); conditions: small-molecule microarray binding, fluorescence 635 nm; higher = more signal;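 further: E7 fragment applied at 1 µg/mL in TBST for 1 h at 4 C; score combines spot fluorescence with its signal to noise ratio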
# [12] = modulators of HCV replicon luciferase signal, primary screen, HCV replication inhibitor project, Huh7 cells, luciferase reporter (AID 1109); conditions: 48 h, higher = more signal;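 further: huh7 hepatoma cells harbouring a luciferase neomycin HCV replicon reporter; luciferase luminescence as measure of HCV replicon replication; test concentration not given here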
# [13] = molecular target: Left-right determination factor 2 (Homo sapiens) (UniProt O00292); assay: LEFTY2 binders on small-molecule microarrays, primary screen, biochemical, small-molecule microarray, 635 nm fluorescence scan (AID 1110); conditions: LEFTY2 binding, higher = more signal
# [14] = molecular target: Calmodulin-1 (Homo sapiens) (UniProt P0DP23); assay: CALM1 binders on microarrays, EGTA buffer, profiling panel, biochemical, small-molecule microarray, Cy5-labelled CALM1 (AID 1111); conditions: Cy5-CALM1 binding fluorescence, higher = more signal;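 further: labelled calmodulin applied in Tris saline Tween buffer holding calcium plus EGTA and DTT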
# [15] = molecular target: Calmodulin-1 (Homo sapiens) (UniProt P0DP23); assay: calcium-bound CALM1 binders on microarrays, profiling panel, artefact control for SMM control-protein annotation, biochemical, small-molecule microarray, Cy5-labelled CALM1, plus calcium (AID 1112); conditions: Cy5-CALM1 binding fluorescence, higher = more signal;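 further: score merges spot fluorescence with signal to noise from triplicate slides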
# [16] = small-molecule microarray binders of probe aWnt5a, primary screen, biochemical, biotinylated probe, 635/667 nm fluorescence (AID 1113); conditions: higher = more signal;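 further: score merges 667 nm fluorescence intensity with signal-to-noise per printed feature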
# [17] = small-molecule microarray binders of probe aShh, primary screen, biochemical, biotinylated probe, 635/667 nm fluorescence (AID 1114); conditions: higher = more signal;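 further: probe is biotin-labelled aShh protein from a stem cell growth factor screen; measures binding of labelled protein to compounds printed on the slide; score merges feature fluorescence at 667 nm with signal-to-noise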
# [18] = small-molecule microarray binders of probe aNog, primary screen, biochemical, biotinylated probe, 635/667 nm fluorescence (AID 1115); conditions: higher = more signal;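 further: probe is biotinylated aNog protein used at 0.15 µg/mL for 1 h at 4 C; z-score combines 667 nm fluorescence of each spot with its signal to noise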
# [19] = molecular target: Torsin-1A-interacting protein 1 (Homo sapiens) (UniProt Q5JTV8); assay: LAP1 binders from COS7 cell lysate, primary screen, small-molecule microarray, 635/667 nm fluorescence (AID 1116); conditions: COS7-hLAP1 lysate binding, 635 nm fluorescence, higher = more signal
# [20] = molecular target: Alpha-bungarotoxin (Bungarus multicinctus) (UniProt P60615); assay: alpha-bungarotoxin binders on microarray, profiling panel, artefact control for SMM control protein annotation, biochemical, small-molecule microarray, Alexa647 label, 635/667 nm fluorescence (AID 1117); conditions: alpha-BTX-A647 binding fluorescence, higher = more signal
# Chain of Alpha-bungarotoxin (Bungarus multicinctus) (P60615 whole entry, looked up): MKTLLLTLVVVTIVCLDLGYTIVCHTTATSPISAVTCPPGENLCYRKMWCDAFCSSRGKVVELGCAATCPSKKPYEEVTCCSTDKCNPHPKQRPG
# Chain of Left-right determination factor 2 (Homo sapiens) (O00292 whole entry, looked up): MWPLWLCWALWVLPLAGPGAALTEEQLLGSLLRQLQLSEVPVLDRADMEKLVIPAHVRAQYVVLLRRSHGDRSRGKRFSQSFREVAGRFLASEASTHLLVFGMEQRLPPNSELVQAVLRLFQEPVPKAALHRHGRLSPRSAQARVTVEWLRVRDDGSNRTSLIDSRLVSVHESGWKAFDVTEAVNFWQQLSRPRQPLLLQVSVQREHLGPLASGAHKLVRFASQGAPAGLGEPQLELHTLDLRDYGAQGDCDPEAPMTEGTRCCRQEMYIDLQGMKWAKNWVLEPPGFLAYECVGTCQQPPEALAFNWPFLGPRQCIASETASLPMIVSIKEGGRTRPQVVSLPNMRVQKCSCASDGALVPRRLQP
# Chain of Epidermal growth factor receptor (Homo sapiens) (P00533 whole entry, looked up): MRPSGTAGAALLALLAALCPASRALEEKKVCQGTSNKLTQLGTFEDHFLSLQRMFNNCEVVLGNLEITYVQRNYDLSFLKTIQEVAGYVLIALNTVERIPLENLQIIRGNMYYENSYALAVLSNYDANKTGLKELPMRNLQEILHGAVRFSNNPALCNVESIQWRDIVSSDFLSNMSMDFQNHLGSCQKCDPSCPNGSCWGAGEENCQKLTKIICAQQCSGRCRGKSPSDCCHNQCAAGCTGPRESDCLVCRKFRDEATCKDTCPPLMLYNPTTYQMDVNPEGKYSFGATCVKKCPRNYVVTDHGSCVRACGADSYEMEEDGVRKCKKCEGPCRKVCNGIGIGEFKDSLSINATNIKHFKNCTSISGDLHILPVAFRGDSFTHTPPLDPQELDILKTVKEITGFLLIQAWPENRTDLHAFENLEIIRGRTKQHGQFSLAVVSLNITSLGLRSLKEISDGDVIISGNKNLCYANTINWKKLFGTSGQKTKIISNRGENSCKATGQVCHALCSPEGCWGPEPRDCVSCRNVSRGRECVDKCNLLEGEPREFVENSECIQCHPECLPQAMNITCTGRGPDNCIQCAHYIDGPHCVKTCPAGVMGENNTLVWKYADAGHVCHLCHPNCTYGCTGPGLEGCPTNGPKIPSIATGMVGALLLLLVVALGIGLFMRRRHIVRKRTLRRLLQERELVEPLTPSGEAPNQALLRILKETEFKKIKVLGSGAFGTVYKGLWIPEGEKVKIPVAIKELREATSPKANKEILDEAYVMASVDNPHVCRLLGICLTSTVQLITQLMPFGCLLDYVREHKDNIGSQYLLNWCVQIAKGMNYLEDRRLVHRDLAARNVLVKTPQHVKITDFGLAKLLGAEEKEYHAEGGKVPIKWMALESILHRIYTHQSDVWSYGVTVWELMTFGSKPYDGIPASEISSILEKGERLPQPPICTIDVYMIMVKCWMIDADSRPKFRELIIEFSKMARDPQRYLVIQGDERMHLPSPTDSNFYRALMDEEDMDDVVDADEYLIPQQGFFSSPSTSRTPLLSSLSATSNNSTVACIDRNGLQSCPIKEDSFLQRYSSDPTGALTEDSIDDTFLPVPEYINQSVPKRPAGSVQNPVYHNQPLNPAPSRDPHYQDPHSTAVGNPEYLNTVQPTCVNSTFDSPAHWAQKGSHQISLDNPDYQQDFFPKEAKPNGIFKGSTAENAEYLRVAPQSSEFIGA
# Chain of Follistatin-related protein 3 (Homo sapiens) (O95633 whole entry, looked up): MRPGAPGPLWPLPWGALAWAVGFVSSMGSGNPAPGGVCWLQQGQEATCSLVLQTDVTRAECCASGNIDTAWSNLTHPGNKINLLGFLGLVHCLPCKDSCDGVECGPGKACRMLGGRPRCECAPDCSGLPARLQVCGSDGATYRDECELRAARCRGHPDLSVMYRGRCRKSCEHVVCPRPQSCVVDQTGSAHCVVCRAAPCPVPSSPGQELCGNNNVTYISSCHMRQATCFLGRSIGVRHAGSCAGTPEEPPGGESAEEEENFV
# Chain of Torsin-1A-interacting protein 1 (Homo sapiens) (Q5JTV8 whole entry, looked up): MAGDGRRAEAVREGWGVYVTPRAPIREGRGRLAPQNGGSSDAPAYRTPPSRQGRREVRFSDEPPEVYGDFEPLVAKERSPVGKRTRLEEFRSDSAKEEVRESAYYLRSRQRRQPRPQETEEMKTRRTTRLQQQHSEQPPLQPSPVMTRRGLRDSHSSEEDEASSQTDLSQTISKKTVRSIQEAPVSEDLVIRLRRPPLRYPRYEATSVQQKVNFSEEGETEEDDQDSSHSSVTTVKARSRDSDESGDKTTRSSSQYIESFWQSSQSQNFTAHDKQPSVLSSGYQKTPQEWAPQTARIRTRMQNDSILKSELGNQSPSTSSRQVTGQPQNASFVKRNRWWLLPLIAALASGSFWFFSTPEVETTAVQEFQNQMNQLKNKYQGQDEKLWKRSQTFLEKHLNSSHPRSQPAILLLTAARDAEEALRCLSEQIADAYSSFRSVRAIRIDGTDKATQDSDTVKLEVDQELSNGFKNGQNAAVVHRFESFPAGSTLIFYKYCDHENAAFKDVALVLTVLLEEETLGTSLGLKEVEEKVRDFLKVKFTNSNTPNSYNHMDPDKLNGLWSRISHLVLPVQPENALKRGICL
# Chain of Dickkopf-related protein 1 (Homo sapiens) (O94907 whole entry, looked up): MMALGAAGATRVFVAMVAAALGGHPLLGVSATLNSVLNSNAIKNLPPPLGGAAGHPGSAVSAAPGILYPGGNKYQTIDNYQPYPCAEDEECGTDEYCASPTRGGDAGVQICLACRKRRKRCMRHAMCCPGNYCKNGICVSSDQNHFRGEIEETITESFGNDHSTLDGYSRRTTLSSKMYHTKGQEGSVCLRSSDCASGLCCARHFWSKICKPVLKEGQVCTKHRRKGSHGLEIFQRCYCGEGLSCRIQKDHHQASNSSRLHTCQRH
# Chain of Fibroblast growth factor 10 (Homo sapiens) (O15520 whole entry, looked up): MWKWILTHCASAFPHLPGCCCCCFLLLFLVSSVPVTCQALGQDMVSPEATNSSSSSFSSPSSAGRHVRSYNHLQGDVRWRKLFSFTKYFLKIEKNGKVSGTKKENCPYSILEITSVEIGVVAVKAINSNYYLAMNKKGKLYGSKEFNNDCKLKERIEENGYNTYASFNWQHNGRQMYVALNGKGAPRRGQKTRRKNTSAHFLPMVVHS
SMILES,composite z-score [1],composite z-score [2],composite z-score [3],z-score [4],composite z-score [5],composite z-score [6],composite z-score [7],composite z-score [8],composite z-score [9],composite z-score [10],composite z-score [11],z-score [12],composite z-score [13],composite z-score [14],composite z-score [15],composite z-score [16],composite z-score [17],composite z-score [18],composite z-score [19],composite z-score [20]
CC(C)N1CC=CC23O[C@@H]4C=CCCOC(=O)C4[C@H]2C(=O)N(CCCO)[C@@H]3C1=O (stereo not given in full),0.415,-0.137,0.0009,-1.38 (inactive),-0.264,-0.322,-1.07,-0.317,-0.183,0.864,0.0707,-1.15,-0.539,-0.544,-0.694,-0.145,-0.0769,-0.0546,0.263,-0.659
[N-]=[N+]=Nc1ccccc1C[C@]1(C(=O)NCC(O)CO)COC(c2ccc(OCCCO)cc2)=N1 (stereo not given in full),0.989,0.72,1.18,0.173 (inactive),-0.582,-0.269,-0.603,-1.14,-0.975,1.16,0.776,-0.677,-0.314,1.32,0.37,-0.132,0.275,-0.236,2.01,-0.633
CC(C)C[C@@H]1NC(=O)[C@@H]2C[C@H](C(=O)NCCCCCCN)[C@H](c3cccc(OCCO)c3)N2C1=O,1.55,0.286,0.532,0.138 (inactive),1.13,0.712,0.0515,1.08,0.236,0.775,1.46,-0.125,0.281,0.861,-0.0534,-0.0461,-0.349,-0.346,1.13,1.67
CC(C)c1ccc(NN2C(C(O)c3ccc(C#N)cc3)C=CC3C(=O)N(c4ccccc4)C(=O)C32)cc1 (stereo not given),1.28,0.935,0.836,0.44 (inactive),0.98,0.888,0.397,1.24,-0.103,1,1.44,-0.882,-0.109,2.28,1.01,-0.0405,0.19,1.97,1.35,1.85
COc1cccc(C)c1NC(=O)O[C@H]1[C@H](OC(=O)Nc2ccc3c(c2)OCO3)[C@@H](OC(=O)Nc2ccc3c(c2)OCO3)[C@@H](OC)O[C@@H]1CO,0.264,0.18,0.232,-0.23 (inactive),1.46,1.35,0.603,1.44,0.708,0.724,1.42,0.658,0.794,0.108,-1.04,0.0973,0.149,-0.0899,1.5,0.869
O=C1C2C=CC(C(O)c3ccco3)N(Nc3ccccc3F)C2C(=O)N1c1ccccc1 (stereo not given),0.926,0.497,1.01,0.901 (inactive),0.285,0.179,-0.14,0.338,0.326,0.75,0.761,-0.137,-0.46,0.175,-0.0085,0.115,0.184,0.742,0.942,0.25
COCC(=C=CC[C@H](O)c1ccc(CO)o1)CCO,1.39,0.0057,-0.336,0.191 (inactive),1.52,0.654,-0.294,1.19,0.352,0.569,0.76,-0.793,0.173,-0.0876,-0.249,0.0108,-0.0119,0.502,-0.0673,0.818
CCOC(=O)C1=CC[C@@H](c2ccccc2F)N(S(=O)(=O)c2ccc(C)cc2)[C@H]1c1ccccc1,0.441,0.128,-0.106,-1.12 (inactive),0.801,1.16,0.486,0.766,0.253,0.713,1.34,-1.43,0.364,0.509,-0.355,-0.0924,-0.0866,-0.473,0.292,0.42
COc1cc2c(cc1O)C(C1CC1)N(C)CC2 (stereo not given),0.353,0.211,0.583,-0.451 (inactive),-0.382,-1.3,-1.17,-0.57,-0.896,0.942,-1.01,-0.817,-0.893,-1.01,-0.193,-0.0101,-0.24,-0.139,-0.431,-1.72
COC(=O)c1c(CC[C@@H](CO)NC(=O)N2CCC[C@H]2Cn2cc(C3(O)CCCCC3)nn2)oc(C(C)=O)c1C(=O)OC,1.65,-0.152,-0.404,-0.503 (inactive),0.955,0.56,0.197,0.742,0.336,0.0806,1.33,-0.172,0.562,0.624,-0.712,-0.275,-0.0709,0.189,0.416,0.966

# Reference: PubChem BioAssay
